Screen size: about 2,500 compounds; about 1,100 (44%) were called active. So high a share suggests a set chosen from earlier hits. The list shows a part of the results. Values without a mark were called inactive.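 How the source made its calls: active means inhibition above 50% at 4 µM in the single-point screen; inactive means inhibition of 50% or less.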

This test is described as follows: blockers of TNF-a NF-kB luciferase induction – cell-based, HEK293T NF-kB-Luc, luminescence, selectivity assay for NOD1/NOD2 signaling inhibitor project, primary screen (AID 1852). The conditions noted are these: TNF-a induced, 14 h, at 4 µM, hits give high values.
As usually defined, the inhibition is the change of the read-out against control, counted positive when it falls. For `CCNC(=O)/C(C#N)=C/c1c(N2CCN(c3cccc(Cl)c3)CC2)nc2c(C)cccn2c1=O`, the inhibition is -19.8%.
With `COc1ccc(OC)c(/C=C2\S/C(=N/NC(=O)c3ccc4ccccc4c3)NC2=O)c1` the figure was -2.1%; with `O=[N+]([O-])c1ccc(Oc2ccc(F)cc2)c2ccncc12`, 61.5% (active); with `CCOC(=O)c1c(C)[nH]c(C(=O)OCC(=O)N2CCN(S(=O)(=O)c3ccccc3)CC2)c1C`, 0%.
Then `COc1ccc(C2(c3ccc(OC)cc3)NC(=O)N(CC(=O)Nc3ccc(C(N)=O)cc3)C2=O)cc1`, with 59.3% (active); and `Cc1ccc(C(=O)Sc2cccccc2=O)cc1`, with 103% (active); and `COc1cccc(-c2nc(CS(=O)(=O)CC(=O)NCCc3ccccc3)c(C)o2)c1`, with 11.1%.
Then `COc1ccc(OC)c(S(=O)(=O)N2CCN(c3ccccc3OC)CC2)c1`, with 5%; and `O=C(Nc1nc(-c2ccccn2)cs1)Nc1ccc(F)cc1F`, with 82.1% (active); and `Cc1ccc(C)c(-n2c3nc(=O)[nH]c(=O)c-3cc3cc([N+](=O)[O-])ccc32)c1`, with 58.5% (active).
For the compound `CCN1/C(=C/c2ccc3ccccc3[n+]2CC)C=Cc2ccccc21`, the inhibition was 67.3% (active).
Then `COc1cc(CNc2ccc3[nH]c(=O)[nH]c3c2)ccc1OCc1ccccc1C`, with 37.1%; and `C=C1C(=O)O[C@@H]2C[C@@H](C)[C@@H]3C=CC(=O)[C@@]3(C)[C@@H](OC(C)=O)[C@H]12`, with 101% (active); and `CCc1cc2c3c(c1)C(C)CC(C)(C)N3C(=O)/C2=C1\SC(=O)NC1=O` (stereo unspecified), with 6.9%.
Then `O=C(NC1CCCCC1)c1sc(=S)n2c1[nH]c(=O)c1ccccc12`, with 85.3% (active); and `CC(C)N1C(=O)/C(=C/c2nc3ccccc3c(=O)n2-c2ccccc2)c2ccccc21`, with 43.6%; and `Oc1ccc(N=Nc2ccccc2C(F)(F)F)c2cccnc12`, with 20.4%.
Then `CCNC(=O)/C(C#N)=C/c1c(N2CCN(c3ccc(OC)cc3)CC2)nc2c(C)cccn2c1=O`, with 15.3%; and `CC1CCc2c(sc(NC(=O)CSc3ncn[nH]3)c2C#N)C1` (stereo unspecified), with 68.2% (active).
Regarding `COc1ccc(-n2cc(-c3ccccc3)c3c(N4CCOCC4)ncnc32)cc1`, the inhibition is 12.7%.
With `Cc1ccc(-n2[nH]c(C)c(/C=N/Nc3ccc([N+](=O)[O-])cc3[N+](=O)[O-])c2=O)cc1C` the figure was 83.2% (active); with `Oc1cc2c(cc1C(c1ccc(Br)cc1)N1CCCC1)OCO2` (stereo unspecified), -3.2%.
Then `COc1ccc(-n2nc3c(c2NC(=O)CCl)CSC3)cc1`, with -4.5%; and `Cc1ccc(C(=O)NC(C#N)=C(Cl)Cl)cc1`, with 94.7% (active).
With `CCOc1cc(C=C(C(=O)OC)C(=O)OC)ccc1OCc1ccc([N+](=O)[O-])cc1` the figure was 7.6%; with `Oc1ccc(N=Nc2ccc3c(c2)OCCO3)c2cccnc12`, 39.5%; with `CCC(Cc1ccccc1)NS(=O)(=O)c1ccc2c(c1)NC(=O)C(C)S2` (stereo unspecified), -1.2%.
Consider `CS(=O)(=O)c1ccc(Sc2nc3ccccc3s2)c([N+](=O)[O-])c1`, for which the inhibition was -1.5%.
With `Cc1ccccc1-c1cc(C(=O)Nc2sc(C(=O)OC(C)C)c(C)c2C#N)c2ccccc2n1` the figure was 94.3% (active); with `COc1ccc2c(C)nc(Nc3nc(-c4ccccc4)cc(=O)[nH]3)nc2c1`, 42.1%.
Then `CCOC(=O)c1oc2ccc(S(=O)(=O)n3nc(-c4ccc(OC)cc4)cc3N)cc2c1C`, with 60.2% (active).
With `O=C1CN(C(=O)Cn2ncc(Cl)c(Cl)c2=O)c2ccccc2N1` the figure was 40.3%; with `COc1cc(-c2cc(C(=O)Nc3ccc(N4CCOCC4)cc3)c3ccccc3n2)cc(OC)c1OC`, 21.8%; with `Cn1c2ccccc2c(=O)c2c(=O)n(C3CCCCC3)c(-c3ccco3)nc21`, 78.9% (active).
Turning to `O=C(OCC(=O)N1CCOCC1)c1ccccc1Br`, the inhibition is 0.9%.
On to `COC(CN(C(=O)CCl)C(C(=O)NC1CCCC(C)C1C)c1ccc(C)cc1)OC` (stereo unspecified), for which the inhibition was 15.4%.
Then `O=C(CCl)Nc1cccc(S(=O)(=O)N2CCCCCC2)c1`, with 30.6%; and `O=[N+]([O-])c1ccccc1S(=O)(=O)Nc1cccc2cccnc12`, with 35%; and `CN(C)c1ccnc2sc(C(N)=O)c(N)c12`, with 83.5% (active).
Then `COC(=O)c1cccc(NS(=O)(=O)c2cccs2)c1C`, with 7.7%; and `COc1ccc(C(=O)n2cc(C(=O)c3cc(C)ccc3O)cn2)cc1OC`, with 36.5%.
Then `Cc1cc(C(=O)Nc2ccc(Cl)cc2)c(C)n1-c1ccccc1`, with 56.3% (active).
With `COc1ccc(-n2nc(C#N)c(Cl)cc2=O)cc1`, the inhibition was 59.1% (active).
Then `COc1cc(CNc2ccc3[nH]c(=O)[nH]c3c2)ccc1OCc1ccc(F)cc1Cl`, with 28.6%; and `Cc1ccccc1NC(=O)/C=C/c1ccc([N+](=O)[O-])s1`, with 104% (active).
With `Cc1ccccc1Cn1c(C)nc2ccccc21` the figure was 32%; with `COC(=O)c1ccc(CSc2nc3ccccc3c(=O)n2Cc2ccco2)o1`, 6.3%; with `COc1ccc(-n2c(C)c(C(C)=O)c3cc(O)ccc32)cc1`, 72.1% (active).
With `COc1ccc(OC)c(CCNC(=O)Cn2nc(C)c3c(C)n(-c4ccc(C)cc4)nc3c2=O)c1` the figure was 69.7% (active); with `COCCn1c(SCC(=O)N2CCc3ccccc3C2)nc2cc(Cl)ccc2c1=O`, 13.3%.
In the case of `O=C(OCn1ncc(Br)c(Br)c1=O)c1ccccc1Cl`, the inhibition is 79.3% (active).
Regarding `COC(=O)N1C(=O)[C@@](Cc2ccccc2)(c2ccccc2)N1C(=O)OC`, the inhibition is 59.8% (active).
Take `O=S1(=O)C=C(Sc2nc3ccccc3s2)c2ccccc21`: the inhibition was 82.7% (active).
With `N#CCCS(=O)(=O)c1nnnn1-c1ccccc1` the figure was 75.5% (active); with `CC1CCN(C(=O)c2ccc(S(=O)(=O)Cc3cc(F)ccc3F)c([N+](=O)[O-])c2)CC1`, 50.4% (active).
Take `O=C(O)CCC(=O)c1ccc2ccc3cccc4ccc1c2c34`: the inhibition is 50% (active).
Then `Cc1c(C(=O)N2CCN(c3ccc(F)cc3)CC2)sc2ncnc(N3CCN(c4ccccn4)CC3)c12`, with 15.6%.
Then `CCC1C/C(=C\c2cc(OC)c(OC)cc2OC)C(=O)/C(=C/c2cc(OC)c(OC)cc2OC)C1` (stereo unspecified), with 36.6%.
With `CCc1nc(SCC(=O)N2c3ccccc3CC2C)c2c(C)c(C)sc2n1` (stereo unspecified) the figure was -10%; with `COC(=O)/C=C\C(=O)Nc1cccc([N+](=O)[O-])c1`, 28.4%; with `CCOC(=O)/C=C/C(=O)Nc1cccc([N+](=O)[O-])c1`, 72.3% (active).
